Article PMC4552634, “A New Set of Chemical Starting Points with Plasmodium falciparum Transmission-Blocking Potential for Antimalarial Drug Discovery” (PLoS ONE, 2015)
Screen size: about 13,000 compounds; about 3,200 (25%) showed an effect of 50% or more. The list shows a part of the results.

system: P. falciparum stage V gametocytes; parameters: BacTiter-Glo ATP luminescence viability of purified stage V gametocytes in 384-well plates, per cent inhibition versus DMSO; conditions: 48 h, 5 µM; inhibitor

| Compound | % Inhibition |
| --- | --- |
| CCOc1ccnc(=O)[nH]1 [TCMDC-124258] | 20.67% |
| Cc1nc(N)nc(N)c1-c1ccc(Br)c([N+](=O)[O-])c1 [TCMDC-138071] | 1.652% |
| c1ccc(-c2cc(NCCCCCCCCNc3cc(-c4ccccc4)nc4ccccc34)c3ccccc3n2)cc1 [TCMDC-137983] | 96.95% |
| CNC(=O)C1Cc2c([nH]c3cc(Cl)ccc23)C2(CCN(CCc3ccccc3)CC2)N1 (stereo not drawn) [TCMDC-141299] | -88.09% |
| COc1cccc(C2(C)CCN(CCCCNC(=O)c3ccc(NC(=O)c4ccc(Cl)cc4)cc3)CC2)c1 [TCMDC-138368] | -18.96% |
| COc1ccc(C=Cc2ccc(-c3c(C)[nH]c(C)c(Cl)c3=O)cc2)cc1OC [TCMDC-135788] | 33.6% |
| O=C(Nc1ccccc1)c1ccc(N2CCC(COc3cccc(C(F)(F)F)c3)CC2)nc1 [TCMDC-134507] | -9.482% |
| CC(=O)c1cccc(NC(=O)C2c3ccccc3C(=O)N(CC(C)C)C2c2cccs2)c1 (stereo not drawn) [TCMDC-124756] | 54.72% |
| Cc1c(Cc2ccc(F)cc2)c(Cl)nc2nc(N)nc(N)c12 [TCMDC-137680] | -6.829% |
| CCCCCCOc1ccc(N2C(N)=NC(N)=NC2(C)C)cc1 [TCMDC-137369] | 25.73% |
| c1ccc(N2CCN(c3cc(-c4cccnc4)nc(-c4ccncc4)n3)CC2)nc1 [TCMDC-125418] | 44.02% |
| COc1c(C2CCN(CCCCNC(=O)c3ccc(-c4ccc(C#N)cc4)cc3)CC2)cc(Cl)c2c1CCCC2 [TCMDC-135288] | -31.75% |
| CCC(C)NS(=O)(=O)c1ccc2nc(Nc3ccc(C)cc3)n(C3CCCCC3)c2c1 (stereo not drawn) [TCMDC-136232] | -89.75% |
| N#Cc1ccc2c(c1)CCN(CCC1CCC(NC(=O)/C=C/c3cccc4ccccc34)CC1)CC2 (stereo not drawn) [TCMDC-139777] | -39.21% |
| O=C(/C=C/c1ccc(Cl)c(Cl)c1)NCCCCCN1CCCC(c2c[nH]c3ccccc23)C1 (stereo not drawn) [TCMDC-139481] | 8.151% |
| O=C(/C=C/c1ccc(Cl)c(Cl)c1)NCCCCN1CCCN(C(=O)Nc2ccc(Cl)c(Cl)c2)CC1 [TCMDC-135932] | 87.86% |
| COc1ccc(CN2CCC(CN3CC4(OC3=O)c3ccccc3-c3ccccc34)C2)c(O)c1 (stereo not drawn) [TCMDC-136069] | 30.12% |
| O=C1C2=C(Nc3ccccc3SC2c2cccs2)c2ccccc21 (stereo not drawn) [TCMDC-124060] | -4.275% |
| COCCNCc1ncsc1-c1ccc2c(Nc3cc(O)ccc3C)ccnc2c1 [TCMDC-138465] | -33.69% |
| CCc1[nH]nc(C(=O)Nc2cccc(N3CCCC3)c2)c1C [TCMDC-124845] | -34.24% |
| CC(C)CCNCC(O)Cn1c2ccc(Cl)cc2c2cc(Cl)ccc21 (stereo not drawn) [TCMDC-125673] | 69.1% |
| N#Cc1ccc2c(c1)CCN(CCC1CCC(NC(=O)c3ccc(-c4ccccc4)s3)CC1)CC2 (stereo not drawn) [TCMDC-139837] | -13.04% |
| CCCN(CCC)C(C)CCC(C)Nc1c2ccc(Cl)cc2nc2ccc(OC)cc12 (stereo not drawn) [TCMDC-137516] | 50.36% |

| Compound | % Inhibition |
| --- | --- |
| CN1CCC(N2CCN(Cc3ccc(-c4cccc(-c5nc6ccc(F)cc6[nH]5)c4)cc3)CC2)CC1 [TCMDC-133843] | 52.56% |
| COCn1ccc2c3c(N)nc(N)nc3ccc21 [TCMDC-137505] | 0.2853% |
| CC1CCCN1Cc1ccc(-c2ccc3c(=O)cc(CCc4cccc(F)c4F)n(CC(=O)N(C)Cc4ccc(-c5ccc(C(F)(F)F)cc5)cc4)c3n2)cc1 (stereo not drawn) [TCMDC-136564] | 30.5% |
| COc1ccc(NC(=O)NC2CCN(CCCCCNC(=O)/C=C/c3ccc(Cl)c(Cl)c3)CC2)cc1 [TCMDC-135709] | -22.99% |
| COc1ccc(C2CC(=O)C3=C(C2)NC(C)=C(C(=O)OC2CCCC2)C3c2cccc(O)c2)cc1OC (stereo not drawn) [TCMDC-125638] | 22.13% |
| Cl.NC(=O)c1cnc2cc(-c3ccoc3)ccc2c1Nc1ccc(NC(=O)Nc2ccccc2Cl)cc1 [TCMDC-135442] | 70.72% |
| Cc1cc(N[C@@H](Cc2ccccc2)C(=O)NCCc2ccccc2)nc(NCCc2ccccc2)n1 [TCMDC-134776] | 144.5% |
| O=C(Nc1ccc([N+](=O)[O-])cc1O)Nc1ccccc1Oc1ccccc1 [TCMDC-139010] | -27.06% |
| CS(=O)(=O)c1ccc(CCNCc2ccc(-c3ccc(CNC4Cc5ccccc5C4)cc3)nc2)cc1 [TCMDC-141615] | 5.211% |
| O=C(/C=C/c1ccc(Cl)c(Cl)c1)NCCCCCN1CCC(NC(=O)c2cc(Cl)ccc2F)CC1 [TCMDC-135870] | -52.06% |
| CC(CN(C)C)C(=O)Nc1cccc(-c2cccc(-c3nc4ccc(F)cc4[nH]3)c2)c1 (stereo not drawn) [TCMDC-137104] | -36.15% |
| CCCOc1cc(O)c(-c2n[nH]c(C)c2Oc2ccccc2)cc1CC [TCMDC-125714] | -75.18% |
| COc1cccc(Nc2c(C(N)=O)cnc3ccc(-c4ccc([S+](C)[O-])cc4)cc23)c1 (stereo not drawn) [TCMDC-135184] | 93.94% |
| Cc1nc(NCc2ccccc2)cc(Nc2cc(NCc3ccccc3)nc(C)n2)n1 [TCMDC-137298] | 0.4033% |
| COc1cccc2cc(C(=O)N[C@@H](CC(C)C)C(=O)Nc3cc(F)ccc3Br)oc12 [TCMDC-135547] | 2.093% |
| O=C(/C=C/c1ccc(Cl)c(Cl)c1)NCCCCCN1CCCC(C(=O)Nc2ccc(Cl)cc2)C1 (stereo not drawn) [TCMDC-136118] | -2.254% |
| COc1ccc(N(c2nc(-c3cc(Cl)ccc3Cl)cs2)C2CCNC2)cc1 (stereo not drawn) [TCMDC-136655] | 0.8137% |
| O=C(O)C(F)(F)F.OCC1CCN(Cc2ccc(-c3ccc(-c4nc5cc(C(F)(F)F)ccc5[nH]4)s3)cc2)CC1 [TCMDC-133120] | 54.7% |
| Nc1nc(Cc2ccc(Cl)cc2)nc(Cc2ccc(Cl)cc2)n1 [TCMDC-137497] | 78.01% |
| CCn1c(C2CCN(CCC3CCN(C(=O)/C=C/c4ccc(Cl)c(Cl)c4)CC3)CC2)nc2ccccc21 [TCMDC-140221] | -5.757% |
| Nc1nc(N)c2c(ccc3c2ccn3CCCC(F)(F)F)n1 [TCMDC-138622] | 32.41% |
| Cc1ccc(O)c(C(=O)c2cc(C(=O)Nc3ccccc3C)c(=O)n(-c3ccccc3C)c2)c1 [TCMDC-123627] | 58.98% |
| COc1ccc(CNCc2ccccc2)cc1-c1ccc(S(=O)(=O)NCCN2CCCC2)cc1 [TCMDC-132247] | 102% |

| Compound | % Inhibition |
| --- | --- |
| CN1CCc2cc(O)c(NS(=O)(=O)c3ccc(-c4ccc(Cl)cc4)cc3)cc2CC1 [TCMDC-141501] | -85.22% |
| Cc1cccc2[nH]c(-c3cccc(-c4cccc(NC(=O)c5cccnc5Cl)c4)c3)nc12 [TCMDC-136839] | 42.83% |
| CN(C)CCOc1cc(NC(=O)Nc2cccc([N+](=O)[O-])c2)ccc1I [TCMDC-139158] | 11.15% |
| CC(C)C[C@@H](C(=O)N[C@H](C(=O)Nc1nccs1)C(C)(C)C)[C@H](CCC(F)(F)F)N(O)C=O [TCMDC-138178] | 1.039% |
| Cc1cc(NC(=O)Nc2cccc(N(C)C)c2)c2ccccc2n1 [TCMDC-138955] | -40.58% |
| Nc1ncc(-c2ccc(Br)cc2)c(N)n1 [TCMDC-125524] | -3.505% |
| CO/N=C(\C)c1ccc2c(c1)CCN(CCC1CCC(NC(=O)c3cccc(-c4noc(C)n4)c3)CC1)CC2 (stereo not drawn) [TCMDC-139923] | 19.53% |
| CCN(CCCN1CCCCC1)c1cc(C)nc(Nc2ccc(OC)cc2)n1 [TCMDC-132430] | -5.018% |
| COc1cc2c(cc1OC)CN(CCc1ccc(NC(=O)c3cc4cc(OC(F)(F)F)ccc4[nH]3)cc1)CC2 [TCMDC-138250] | 36.42% |
| N#Cc1ccc(CN2CCC(Oc3ccc(NC(=O)c4cccs4)cc3)CC2)cc1 [TCMDC-133953] | 32.19% |
| COc1cccc(C(C)(C)NC[C@@H](O)[C@H](Cc2ccccc2)NC(=O)c2cc(C3CCCC3)cc(N3CCCCS3(=O)=O)c2F)c1 [TCMDC-135510] | 45.23% |
| Cc1cccc(CNc2nc(C)cc(NCCC(=O)NCCOc3ccccc3)n2)c1 [TCMDC-134884] | 13.93% |
| O=[N+]([O-])c1cccc(CNCC2CCN(Cc3ccc(C(F)(F)F)cc3)CC2)c1 [TCMDC-141209] | 21.63% |
| CCN(CC)CCN(Cc1ccc(-c2ccc(C(F)(F)F)cc2)nc1)C(=O)Cn1cc(Cc2cnn(C)c2)c(=O)n2nc(-c3ccccc3)cc12 [TCMDC-140691] | 119% |
| CS(=O)(=O)c1cc2c(Nc3ccc(N4CCOCC4)cc3)c(C(N)=O)cnc2cc1Br.Cl [TCMDC-135826] | 40.37% |
| O=C(Nc1ccc(F)c(F)c1)c1ccc(CN2CCCN(Cc3cccc(O)c3)CC2)cc1 [TCMDC-136390] | -4.727% |
| CC1CCN(C(=O)[C@H](Cc2c[nH]c3ccccc23)NS(=O)(=O)c2ccc(Cl)cc2)CC1 [TCMDC-125035] | 69.39% |
| CS(=O)(=O)c1cccc(-c2cnc(N)c3cc(-c4ccc5c(c4)OCO5)ccc23)c1 [TCMDC-134515] | -1.728% |
| COc1ccc2nc3cc(Cl)ccc3c(NCCc3ccccc3)c2c1.Cl [TCMDC-137665] | -3.627% |
| Nc1nc(N)c2c3c(ccc2n1)CCC3 [TCMDC-137720] | -10.07% |
| Cc1[nH]c(C)c(-c2ccc(CCc3ccc(F)cc3F)cc2)c(=O)c1Cl [TCMDC-135462] | 72.17% |
| COc1ccc2nccc([C@@H](O)CN3CCC(NC(=O)/C=C/c4cccc(NC(C)=O)c4)CC3)c2c1 [TCMDC-141029] | -15.14% |
| CC(C)N1CCN(c2ccc(OCCCCN3CCN(c4cccc(Cl)c4Cl)CC3)c(C(F)(F)F)c2)CC1 [TCMDC-136646] | -6.976% |
